# FEN1 inh-1 – inhibitors of human flap endonuclease 1; P39748; Recombinant FEN1 flap cleavage, fluorescence, 15 min; Potency, µM (highest dose often 114 µM), without a hit: top-dose activity change, negative = inhibition, usual class: inhibitors; hit rate 0.35% among 390,000; AID 588795; note: % is set by controls: 0 for no effect and ±100 for the full control effect; nearly all actives have a fitted effect of over 65% in size
#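 In this screen, 50 nM flap DNA substrate was added to 10 nM FEN1 pretreated with compound for 15 min at room temperature; cleavage was followed with reads at 0 and 15 min, and Hill fitting gave concentration–response parameters.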
# RECQ1 inh-1 – RECQ1 (human) helicase inhibition; hit rate 0.54% among 240,000; AID 2549; RECQ1 DNA unwinding, red fluorescence kinetic read; P46063; Potency, µM (series often up to 57.3 µM), for inactives: at the top dose activity, negative = inhibition, actives largely listed as inhibitors;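 note: plate controls were vehicle for no effect and no enzyme for full effect; nearly all actives have a fitted effect of over 30% in size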
#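 50 nM RECQ1T1 preincubated 15 min with compound in Tris pH 8.0 buffer with MgCl2, DTT, Tween-20 and 2.5 ug/ml poly(dI-dC); started with 200 nM TAMRA/BHQ-2 forked duplex and 2 mM ATP. Unwinding read as fluorescence (525/598 nm), two reads 2 h apart.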
# BLM helicase inh – Bloom syndrome helicase (human) inhibition. P54132. recombinant BLM DNA unwinding, fluorescence dequenching. Potency, µM (titrated, usually from 56.1 µM), without a hit: top-dose activity change, negative = inhibition, usual class: inhibitors. hit rate 0.2% among 350,000. AID 2528;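 note: plate controls were vehicle for no effect and no enzyme for full effect; nearly all actives have a fitted effect of over 35% in size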
# Target sequence (P54132 whole entry, looked up): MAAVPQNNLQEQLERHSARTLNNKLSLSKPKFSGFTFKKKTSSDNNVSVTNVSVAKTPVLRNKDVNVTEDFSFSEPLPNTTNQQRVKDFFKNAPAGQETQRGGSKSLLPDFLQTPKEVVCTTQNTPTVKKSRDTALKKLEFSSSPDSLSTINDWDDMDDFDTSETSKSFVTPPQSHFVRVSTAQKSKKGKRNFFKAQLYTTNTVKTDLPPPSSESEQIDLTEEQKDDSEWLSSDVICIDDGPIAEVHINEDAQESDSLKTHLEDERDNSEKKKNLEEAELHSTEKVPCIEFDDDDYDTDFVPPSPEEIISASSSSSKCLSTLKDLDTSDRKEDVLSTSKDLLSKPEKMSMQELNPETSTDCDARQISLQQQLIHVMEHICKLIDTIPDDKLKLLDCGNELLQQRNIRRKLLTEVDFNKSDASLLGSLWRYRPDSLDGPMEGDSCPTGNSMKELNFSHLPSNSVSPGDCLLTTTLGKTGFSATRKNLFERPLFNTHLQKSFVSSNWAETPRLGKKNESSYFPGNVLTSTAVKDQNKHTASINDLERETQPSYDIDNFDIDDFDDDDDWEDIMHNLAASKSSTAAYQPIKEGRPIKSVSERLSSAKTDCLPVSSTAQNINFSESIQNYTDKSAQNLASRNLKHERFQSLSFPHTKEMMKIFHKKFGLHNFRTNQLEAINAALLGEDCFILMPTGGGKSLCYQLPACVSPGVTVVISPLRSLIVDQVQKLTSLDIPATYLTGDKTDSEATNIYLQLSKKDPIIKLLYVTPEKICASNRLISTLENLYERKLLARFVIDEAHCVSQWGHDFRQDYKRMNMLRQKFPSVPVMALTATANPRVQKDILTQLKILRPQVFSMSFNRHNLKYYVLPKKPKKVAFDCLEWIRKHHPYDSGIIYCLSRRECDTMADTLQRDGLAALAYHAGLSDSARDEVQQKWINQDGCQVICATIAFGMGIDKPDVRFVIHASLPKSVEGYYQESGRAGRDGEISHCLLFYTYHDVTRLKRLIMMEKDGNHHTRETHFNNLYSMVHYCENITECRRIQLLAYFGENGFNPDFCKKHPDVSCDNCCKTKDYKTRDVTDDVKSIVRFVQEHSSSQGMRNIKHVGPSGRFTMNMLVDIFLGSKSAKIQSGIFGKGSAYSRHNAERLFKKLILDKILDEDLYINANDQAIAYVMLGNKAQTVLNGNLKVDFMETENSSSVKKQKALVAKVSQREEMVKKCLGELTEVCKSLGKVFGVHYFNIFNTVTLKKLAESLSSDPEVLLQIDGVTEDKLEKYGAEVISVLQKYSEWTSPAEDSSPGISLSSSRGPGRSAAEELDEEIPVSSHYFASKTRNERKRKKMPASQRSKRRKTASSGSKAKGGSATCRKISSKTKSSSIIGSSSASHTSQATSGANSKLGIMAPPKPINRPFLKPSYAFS
# APE1 inh – APE1 (human) endonuclease inhibition | P27695 | recombinant APE1, TAMRA/BHQ-2 abasic DNA cleavage fluorescence | Potency, µM (titrated, usually from 65.8 µM), without a hit: top-dose activity change, negative = inhibition, actives largely listed as inhibitors | hit rate 0.35% among 350,000 | AID 2517;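 note: plate controls were vehicle for no effect and reference inhibitor for full effect; nearly all actives have a fitted effect of over 55% in size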
#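 APE1 at 0.75 nM final was preincubated with compound 15 min at room temperature, then 50 nM double-stranded THF abasic-site substrate (5'-TAMRA/3'-BHQ-2) was added. Fluorescence (ex 525/em 598 nm) was read kinetically; third-minus-first read gave activity.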
# PGK inhibitor – T. brucei PGK inhibition. AID 602233. P07378. PGK/GAPDH coupled, Kinase-Glo luminescence, 60 min. Potency, µM (series often up to 57.5 µM), for the others: at the top dose activity change, negative = inhibition, usual class: inhibitors. hit rate 0.043% among 380,000; note: % is set by controls: 0 for no effect and ±100 for the full control effect; nearly all actives have a fitted effect of over 60% in size
#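 Luminescent ATP detection (Kinase-Glo Plus) follows a 60-minute room-temperature incubation, with wells lacking PGK as controls. Buffer: 100 mM TEA (pH 7.6), 5 mM MgCl2, 0.01% Tween-20. Coupling enzyme GAPDH (100 nM final) supplies unstable 1,3-BPG in-well.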
# RECQ1 inh conf – confirmation of human RECQ1 helicase inhibitors. shares compounds with RECQ1 inh-1. RECQ1 helicase DNA unwinding, fluorescence. Potency, µM (top dose mostly 229 µM), for inactives: at the top dose activity change, negative = inhibition, hits mostly inhibitors. hit rate 28% among 610; note: % is set by controls: 0 for no effect and ±100 for the full control effect; nearly all actives have a fitted effect of over 45% in size
# RECQ1 ADP FP – ADP displacement flagged in RECQ1 inhibitor counter-screen; shares compounds with RECQ1 inh-1; ADP fluorescence polarization displacement counterscreen; Potency, µM (series often up to 228 µM), for the others: at the highest dose activity change, negative = inhibition, hits mostly inhibitors; AID 2711; hit rate 27% among 530; note: % is set by controls: 0 for no effect and ±100 for the full control effect; nearly all actives have a fitted effect of over 45% in size
# RECQ1 inh-2 – blocks human RECQ1 DNA unwinding. shares compounds with RECQ1 inh-1. recombinant RECQ1 DNA unwinding, red fluorescence. Potency, µM (highest dose often 119 µM), without a hit: at the highest dose activity, negative = inhibition, actives largely listed as inhibitors. hit rate 15% among 1,100; note: % is set by controls: 0 for no effect and ±100 for the full control effect; nearly all actives have a fitted effect of over 50% in size
# FEN1 inh-2 – FEN1 inhibition, cherry-pick retest; shares compounds with FEN1 inh-1; FEN1 flap cleavage, TAMRA/BHQ2 fluorogenic DNA substrate; Potency, µM, actives largely listed as inhibitors; hit rate 79% among 880; note: nearly all actives have a fitted effect of over 60% in size
# Numbers without * were called inactive; i = inactive; u = inconclusive; x = no result given; [ ] = another dose, or the depositor's remark. Most compounds without a hit are left out; they make up all but 0.74% or so of the library. Calls come from the whole dose curve; as a rule, active = well fitted curve in the direction sought with a large enough effect; inconclusive = small, poorly fitted or top-dose-only effect, or another doubt; inactive = no such curve, though single readings can be large; an effect the other way counts as inactive or inconclusive. Potency is the fitted concentration of half-maximal effect.
SMILES,FEN1 inh-1,RECQ1 inh-1,BLM helicase inh,APE1 inh,PGK inhibitor,RECQ1 inh-2,FEN1 inh-2,others
C[C@@H]1CC[C@@H]2C(=O)N3[C@@H](CC[C@@H](C)[C@@H]3c3ccc(-c4ccco4)cc3)C(=O)N2[C@H]1c1ccc(-c2ccco2)cc1,x,u,-22.8%[12.4 µM],-2.0%[12.4 µM],x,x,x,
O=C(O)Cc1c[nH]c2cccc(O)c12,50.1µM*,31.6µM*,-4.1%,15.8µM*,u,-16.8%,47.8*,
O=C1NC(=O)/C(=C\c2ccc(O)cc2O)S1,15.8µM*,22.4µM*,-22.7%,3.98µM*,3.1%,12.6µM*,67.5*,
COc1cc(/C=C/c2nc3ccccc3c(=O)[nH]2)cc(Cl)c1O,u,x,-27.7%,11.8%,-9.9%,x,u,
O=C1c2cccc3cc([N+](=O)[O-])cc(c23)C(=O)N1CCN1CCCC1,14.1µM*,u,108.3%,u,0.9%,25.1µM*,10.7*,
COc1ccc(-c2oc3ncnc(NCCCN(C)C)c3c2-c2ccc(OC)cc2)cc1,u,x,1.3%,-14.7%,-9.5%,x,u,
Cc1cc(N/N=C/c2ccccc2O)c2ccccc2n1,u,x,56.2%,-31.8%,-1.3%,x,x,
N=C1S/C(=C\c2ccco2)C(=O)N1c1nccs1,-25.1%,u,-1.8%,u,-2.9%,-42.3%,x,
COc1ccc(CCNC(=O)c2cc(S(=O)(=O)N(C)c3ccccc3)ccc2Cl)cc1,8.3%,-8.8%,-2.1%,1.4%,i,x,x,
COc1ccc(/C=N/Nc2cc(C)nc3ccc(Br)cc23)cc1,u,x,-7.6%,-43.6%,1.5%,x,u,
O=C(NCCN1C(=O)S/C(=C\c2cccs2)C1=O)c1ccco1,4.5%,-4.9%,-1.2%,-5.2%,i,x,x,
CCN(c1ccc(OC)cc1)S(=O)(=O)c1ccc2c(c1)CCN2C(=O)CCC(=O)O,-2.9%,-10.3%,0.5%,-0.7%,-3.3%,x,x,RECQ1 inh conf=8.7%;RECQ1 ADP FP=-12.4%
CCN=c1scc(C)n1/N=C/c1cc(Br)c(O)c(Br)c1,11.2%,u,-5.1%,-1.6%,-8.1%,x,x,
O=C(NN1C(=O)/C(=C/C=C/c2ccco2)SC1=S)c1ccccc1O,11.2µM*,2.51µM*,u,2µM*,u,x,26.9*,RECQ1 inh conf=12.6µM*;RECQ1 ADP FP=14.1µM*
O=C(O)c1ccc(NS(=O)(=O)c2ccc3c(c2)C2C=CCC2C(c2ccccc2F)N3)cc1 (stereo not given),39.8µM*,u,6.6%,u,-2.3%,-14.2%,30.1*,
Cc1ccc(-n2nc(-c3ccco3)cc2C(=O)O)c(C)c1,-5.1%,20µM*,-16.4%,u,-16.8%,u,37.9*,
CN1/C(=C\C=C2/SC(=S)N(CC(=O)O)C2=O)C(C)(C)c2ccccc21,u,25.1µM*,14.1µM*,25.1µM*,-28.2%,x,84.9*,RECQ1 inh conf=39.8µM*;RECQ1 ADP FP=3.16µM*
O=C(Nc1cccc(S(=O)(=O)NC2=NCCC2)c1)c1cc(-c2ccco2)nc2ccccc12,u,11.2µM*,10µM*,7.94µM*,u,u,75.7*,RECQ1 inh conf=14.1µM*;RECQ1 ADP FP=39.8µM*
COCCN(C(=O)C1CC(=O)N(Cc2ccccc2)C1)c1nc(-c2ccc([N+](=O)[O-])cc2)cs1 (stereo not given),-21.3%,x,x,-9.0%,-2.0%,x,x,
CCCn1c2ccccc2c2nnc(SCCN3CCOCC3)nc21,-7.7%,x,-0.1%,8.6%,-1.2%,x,x,
CCCS(=O)(=O)N1CCCC(C(=O)NCCOC)C1 (stereo not given),21.3%,x,-5.8%,x,-6.8%,x,x,
O=C(OCCc1ccccc1)c1cc(O)c(O)c(O)c1,39.8µM*,x,x,-8.5%,-12.6%,x,37.9*,
COc1ccc(S(=O)(=O)N2CN(Cc3ccco3)c3nc4ccccc4nc32)cc1,-3.6%,35.5µM*,-13.4%,2.1%,-7.6%,u,x,
COc1ccc(N2CCN(C(=O)c3ccc4c(=O)n(CCc5ccc(OC)c(OC)c5)c(=O)[nH]c4c3)CC2)cc1,-1.2%,-12.8%,-7.4%,9.8%,1.5%,x,x,RECQ1 inh conf=6.0%;RECQ1 ADP FP=u
N=C1/C(=C\c2coc3ccc(O)cc3c2=O)C(=O)N=C2SC=CN12,50.1µM*,25.1µM*,-27.6%,1.5%,-7.3%,56.2µM*,u,
SMILES,FEN1 inh-1,RECQ1 inh-1,BLM helicase inh,APE1 inh,PGK inhibitor,RECQ1 inh-2,FEN1 inh-2,others
O=C(O)C1Nc2c(O)cc(Cl)c([N+](=O)[O-])c2C2C=CCC12 (stereo not given),u,1.78µM*,1.78µM*,2.51µM*,4.47µM*,u,23.9*,
CS(=O)(=O)N1Cc2ccccc2CC1C(=O)OCC(=O)NCc1ccccc1 (stereo not given),-8.3%,x,x,u,-8.5%,x,x,
COc1cc2ccccc2cc1C(=O)NC(=S)Nc1cccc(C(=O)O)c1,u,u,u,u,-17.7%,25.1µM*,x,
Cc1c(Cl)cnc(NC(=O)COC(=O)c2ccc([N+](=O)[O-])s2)c1Cl,u,28.2µM*,-27.3%,u,-8.3%,10µM*,8.49*,
CN(C)/C=C/C(=O)c1ccc(Br)cc1,-13.4%,u,-4.4%,21.4%,-5.4%,-29.5%,x,
CC1CC1C(=O)Nc1nc(-c2cccs2)c(-c2cccs2)s1 (stereo not given),-6.8%,31.6µM*,u,-10.5%,-0.9%,u,x,
COc1cc(/C=C2\SC(=S)N(NC(=O)c3ccncc3)C2=O)ccc1O,u,14.1µM*,-13.9%,u,-14.4%,x,75.7*,RECQ1 inh conf=50.1µM*;RECQ1 ADP FP=78.7%[91.9 µM]
Cc1cc(/C=C2\C(=N)N3N=C(c4ccco4)SC3=NC2=O)c(C)n1Cc1ccccc1,u,u,-23.5%,-5.0%,-4.1%,u,u,
O=C(NCCCO)c1ccc2nc(-c3ccco3)c(-c3ccco3)nc2c1,12.6µM*,u,-29.7%,u,-5.9%,-10.4%,67.5*,
Cn1cnnc1Sc1ccc(/C=C(\CCC(=O)O)c2nc3ccccc3s2)cc1[N+](=O)[O-],6.4%,14.3%,-4.7%,18.9%,-3.3%,x,x,RECQ1 inh conf=10.6%;RECQ1 ADP FP=0.7%
CN(C)CCNc1ccc(-c2nn(C)c(=O)c3ccccc23)cc1[N+](=O)[O-],12.2%,i,-10.6%,-4.9%,2.1%,x,x,
COc1cc(S(=O)(=O)N(C)C)ccc1Br,0.4%,-7.3%,0.7%,3.9%,0.3%,x,x,
N=C1/C(=C\c2ccc(SCc3ccccc3)o2)C(=O)N=C2SC(CC(=O)N3CCOCC3)=NN12,-15.1%,u,-22.8%,-7.9%,-11.9%,-28.5%,x,

# Assay outcomes as filed in PubChem BioAssay.
